{"source": "the supplement of paper PMC11732987", "about": "“Enantioselective OTUD7B fragment discovery through chemoproteomics screening and high-throughput optimisation” (Communications Chemistry, 2025)", "assay_in_all_cases": "log2 ratio of Biotin-Ahx-Ub-VS probe labelling (fragment/DMSO); higher = less target engagement (more negative = stronger competition), active = hit call of the paper (q ≤ 0.05, log2 ratio ≤ -1)", "conditions_in_all_cases": "compound concentration: 200 uM; treatment time: 3 h", "key": {"OTUD6B": {"target": "T1, OTUD6B (UniProt Q8N6M0)", "T1 sequence (whole entry)": "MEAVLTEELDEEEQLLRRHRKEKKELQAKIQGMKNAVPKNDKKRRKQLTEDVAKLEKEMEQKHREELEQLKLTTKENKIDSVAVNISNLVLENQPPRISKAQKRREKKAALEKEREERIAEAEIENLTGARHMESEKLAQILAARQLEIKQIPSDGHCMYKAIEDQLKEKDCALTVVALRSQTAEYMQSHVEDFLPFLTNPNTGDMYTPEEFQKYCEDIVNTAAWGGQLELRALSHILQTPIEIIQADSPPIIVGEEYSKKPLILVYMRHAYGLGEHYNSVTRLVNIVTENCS", "how_it_was_run": "(§1)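 The table lists average log2 ratios of fragment over vehicle, from an unpaired t-test on global-median-normalised Spectronaut label-free quantities. Proteins with ≥2 unique peptides were used. Samples were HEK293T lysate (495 µg) treated in triplicate with fragment at 200 µM or vehicle for 3 h, then with Biotin-Ahx-Ub-VS (0.5 µM final) for 1 h, with labelled DUBs NeutrAvidin-enriched and run by diaPASEF LC-MS/MS.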"}, "OTUD7B": {"target": "T2, OTUD7B (UniProt Q6GQQ9)", "T2 sequence (whole entry)": "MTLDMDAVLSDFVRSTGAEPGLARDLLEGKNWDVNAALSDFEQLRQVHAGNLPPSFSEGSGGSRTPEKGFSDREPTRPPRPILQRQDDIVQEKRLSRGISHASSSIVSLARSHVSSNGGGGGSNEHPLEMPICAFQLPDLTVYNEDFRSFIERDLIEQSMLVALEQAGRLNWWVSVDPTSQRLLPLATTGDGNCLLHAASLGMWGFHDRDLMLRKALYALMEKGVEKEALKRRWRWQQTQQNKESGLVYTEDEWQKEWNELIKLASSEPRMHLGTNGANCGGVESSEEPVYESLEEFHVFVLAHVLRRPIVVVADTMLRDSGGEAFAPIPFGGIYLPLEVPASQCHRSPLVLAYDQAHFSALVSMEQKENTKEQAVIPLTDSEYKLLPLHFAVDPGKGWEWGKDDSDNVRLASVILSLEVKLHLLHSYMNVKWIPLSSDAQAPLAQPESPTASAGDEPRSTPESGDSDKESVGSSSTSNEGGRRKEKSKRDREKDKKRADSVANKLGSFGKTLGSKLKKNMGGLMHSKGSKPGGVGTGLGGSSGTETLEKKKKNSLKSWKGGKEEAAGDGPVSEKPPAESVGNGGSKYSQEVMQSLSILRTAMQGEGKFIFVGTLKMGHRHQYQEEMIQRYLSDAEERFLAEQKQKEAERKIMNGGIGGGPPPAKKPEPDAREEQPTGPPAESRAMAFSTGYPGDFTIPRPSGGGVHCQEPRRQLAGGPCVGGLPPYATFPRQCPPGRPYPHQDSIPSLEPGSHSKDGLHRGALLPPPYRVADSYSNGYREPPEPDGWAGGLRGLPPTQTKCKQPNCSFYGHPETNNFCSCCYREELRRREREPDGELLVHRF", "how_it_was_run": "as §1"}, "PRPF8": {"target": "PRPF8 (UniProt Q6P2Q9)", "how_it_was_run": "as §1"}, "PSMD7": {"target": "T3, PSMD7 (UniProt P51665)", "T3 sequence (whole entry)": "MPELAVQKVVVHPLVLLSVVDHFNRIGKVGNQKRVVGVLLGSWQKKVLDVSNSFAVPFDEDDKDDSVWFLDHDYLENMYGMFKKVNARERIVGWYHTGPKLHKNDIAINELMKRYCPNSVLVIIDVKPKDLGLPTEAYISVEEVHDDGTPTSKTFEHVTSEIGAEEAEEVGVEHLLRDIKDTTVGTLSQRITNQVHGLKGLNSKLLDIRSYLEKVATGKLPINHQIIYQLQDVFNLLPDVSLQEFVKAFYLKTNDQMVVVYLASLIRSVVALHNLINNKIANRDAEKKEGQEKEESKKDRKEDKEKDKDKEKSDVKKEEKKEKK", "how_it_was_run": "as §1"}, "UCHL1": {"target": "UCHL1 (UniProt P09936)", "sequence (P09936 whole entry, looked up)": "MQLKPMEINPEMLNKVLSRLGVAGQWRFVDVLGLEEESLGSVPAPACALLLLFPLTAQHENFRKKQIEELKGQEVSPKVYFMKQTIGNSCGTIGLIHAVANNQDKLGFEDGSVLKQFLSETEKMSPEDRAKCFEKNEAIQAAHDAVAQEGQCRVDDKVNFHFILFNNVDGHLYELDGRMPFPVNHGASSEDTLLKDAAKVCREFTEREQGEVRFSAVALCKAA", "how_it_was_run": "as §1"}, "UCHL3": {"target": "T4, UCHL3 (UniProt P15374)", "T4 sequence (whole entry)": "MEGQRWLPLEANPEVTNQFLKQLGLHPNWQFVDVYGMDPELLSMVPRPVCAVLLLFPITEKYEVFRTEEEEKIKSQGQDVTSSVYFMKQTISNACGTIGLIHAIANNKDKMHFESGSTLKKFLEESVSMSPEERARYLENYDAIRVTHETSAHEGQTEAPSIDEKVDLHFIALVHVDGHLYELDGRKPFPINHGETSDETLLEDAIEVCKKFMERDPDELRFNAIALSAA", "how_it_was_run": "as §1"}, "UCHL5": {"target": "T5, UCHL5 (UniProt Q9Y5K5)", "T5 sequence (whole entry)": "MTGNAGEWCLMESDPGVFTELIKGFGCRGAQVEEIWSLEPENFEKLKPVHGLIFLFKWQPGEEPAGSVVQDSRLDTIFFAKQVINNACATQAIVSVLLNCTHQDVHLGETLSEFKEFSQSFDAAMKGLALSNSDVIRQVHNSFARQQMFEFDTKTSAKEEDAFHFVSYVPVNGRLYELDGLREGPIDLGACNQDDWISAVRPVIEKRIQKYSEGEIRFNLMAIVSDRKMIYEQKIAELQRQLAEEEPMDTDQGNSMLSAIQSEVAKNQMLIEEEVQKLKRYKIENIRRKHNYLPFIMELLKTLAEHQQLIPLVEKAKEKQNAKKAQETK", "how_it_was_run": "as §1"}, "USP10": {"target": "USP10 (UniProt Q14694)", "sequence (Q14694 whole entry)": "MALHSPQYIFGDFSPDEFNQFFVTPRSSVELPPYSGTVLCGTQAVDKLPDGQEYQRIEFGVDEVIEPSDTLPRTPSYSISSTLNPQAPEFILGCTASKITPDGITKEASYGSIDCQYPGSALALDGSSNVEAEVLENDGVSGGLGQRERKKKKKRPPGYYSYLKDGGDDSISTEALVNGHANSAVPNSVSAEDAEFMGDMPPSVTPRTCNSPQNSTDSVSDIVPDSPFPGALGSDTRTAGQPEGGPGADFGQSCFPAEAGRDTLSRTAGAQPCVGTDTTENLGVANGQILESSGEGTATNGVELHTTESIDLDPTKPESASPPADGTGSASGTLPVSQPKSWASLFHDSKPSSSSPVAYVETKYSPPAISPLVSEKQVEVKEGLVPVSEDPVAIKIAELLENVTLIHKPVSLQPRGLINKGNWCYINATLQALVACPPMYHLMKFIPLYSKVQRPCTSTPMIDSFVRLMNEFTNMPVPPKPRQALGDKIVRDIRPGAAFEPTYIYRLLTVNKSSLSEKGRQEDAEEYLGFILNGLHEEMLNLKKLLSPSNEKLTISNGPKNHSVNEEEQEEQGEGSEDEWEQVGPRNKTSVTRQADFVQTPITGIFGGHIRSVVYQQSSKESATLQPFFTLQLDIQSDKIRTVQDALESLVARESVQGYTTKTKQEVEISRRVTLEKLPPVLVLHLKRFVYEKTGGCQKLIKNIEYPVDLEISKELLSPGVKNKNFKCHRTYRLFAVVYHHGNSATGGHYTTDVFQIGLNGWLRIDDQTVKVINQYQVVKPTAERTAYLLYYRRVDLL", "how_it_was_run": "as §1"}, "USP15": {"target": "T6, USP15 (UniProt Q9Y4E8)", "T6 sequence (whole entry)": "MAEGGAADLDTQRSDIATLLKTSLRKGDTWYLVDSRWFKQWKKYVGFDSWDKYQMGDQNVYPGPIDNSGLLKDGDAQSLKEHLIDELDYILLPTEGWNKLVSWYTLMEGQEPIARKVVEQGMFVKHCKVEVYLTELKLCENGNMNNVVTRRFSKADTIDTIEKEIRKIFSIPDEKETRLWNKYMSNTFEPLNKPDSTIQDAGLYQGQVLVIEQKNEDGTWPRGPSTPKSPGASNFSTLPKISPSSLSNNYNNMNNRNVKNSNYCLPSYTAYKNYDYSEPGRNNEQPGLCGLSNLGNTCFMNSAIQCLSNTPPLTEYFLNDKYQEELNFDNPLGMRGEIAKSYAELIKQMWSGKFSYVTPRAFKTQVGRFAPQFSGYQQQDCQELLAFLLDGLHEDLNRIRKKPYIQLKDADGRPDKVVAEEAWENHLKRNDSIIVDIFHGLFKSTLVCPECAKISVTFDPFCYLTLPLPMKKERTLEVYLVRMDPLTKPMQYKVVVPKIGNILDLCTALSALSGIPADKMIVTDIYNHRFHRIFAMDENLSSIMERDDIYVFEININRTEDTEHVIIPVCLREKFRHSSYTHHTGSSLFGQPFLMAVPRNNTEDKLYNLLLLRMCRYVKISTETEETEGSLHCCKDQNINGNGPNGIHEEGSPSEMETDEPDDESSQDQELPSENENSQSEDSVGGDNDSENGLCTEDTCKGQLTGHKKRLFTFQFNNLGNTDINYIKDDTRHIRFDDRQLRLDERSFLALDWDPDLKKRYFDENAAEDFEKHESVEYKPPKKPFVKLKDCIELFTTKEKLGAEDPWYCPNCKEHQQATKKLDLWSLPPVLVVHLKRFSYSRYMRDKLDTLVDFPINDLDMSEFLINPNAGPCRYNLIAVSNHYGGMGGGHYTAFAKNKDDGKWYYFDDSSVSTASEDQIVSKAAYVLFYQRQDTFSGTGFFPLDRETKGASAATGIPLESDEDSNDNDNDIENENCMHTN", "how_it_was_run": "as §1"}, "USP16": {"target": "USP16 (UniProt Q9Y5T5)", "sequence (Q9Y5T5 whole entry, looked up)": "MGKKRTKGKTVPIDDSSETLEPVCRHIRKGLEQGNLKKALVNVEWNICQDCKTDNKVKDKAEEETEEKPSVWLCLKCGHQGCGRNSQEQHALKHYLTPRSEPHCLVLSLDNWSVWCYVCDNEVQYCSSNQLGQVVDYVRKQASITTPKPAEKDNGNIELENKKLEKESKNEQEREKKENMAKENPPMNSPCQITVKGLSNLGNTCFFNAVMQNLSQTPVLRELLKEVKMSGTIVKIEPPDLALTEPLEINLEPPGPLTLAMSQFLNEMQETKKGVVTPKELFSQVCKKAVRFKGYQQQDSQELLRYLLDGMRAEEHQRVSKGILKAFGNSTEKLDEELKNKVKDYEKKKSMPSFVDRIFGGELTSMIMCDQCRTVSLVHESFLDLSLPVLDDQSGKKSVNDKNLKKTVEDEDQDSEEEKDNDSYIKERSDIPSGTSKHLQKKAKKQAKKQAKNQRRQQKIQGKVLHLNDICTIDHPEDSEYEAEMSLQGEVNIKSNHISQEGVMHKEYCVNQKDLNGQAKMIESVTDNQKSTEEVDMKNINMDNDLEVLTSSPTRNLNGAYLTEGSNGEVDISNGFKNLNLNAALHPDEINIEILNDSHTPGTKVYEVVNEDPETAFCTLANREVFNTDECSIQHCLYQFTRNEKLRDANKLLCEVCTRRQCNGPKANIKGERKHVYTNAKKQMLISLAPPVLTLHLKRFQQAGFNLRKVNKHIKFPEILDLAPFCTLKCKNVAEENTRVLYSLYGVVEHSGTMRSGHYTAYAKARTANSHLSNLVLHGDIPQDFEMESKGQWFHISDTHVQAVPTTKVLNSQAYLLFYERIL", "how_it_was_run": "as §1"}}, "note": "Values without a mark were called inactive."}
{"compound": "O=C(CCl)N1CCOC(CCc2ccccc2)C1", "note": "(stereo not given)", "values": [{"measurement": "log2 ratio of Biotin-Ahx-Ub-VS probe labelling", "setting": "OTUD6B", "value": -0.215}, {"measurement": "log2 ratio of Biotin-Ahx-Ub-VS probe labelling", "setting": "OTUD7B", "value": -0.71}, {"measurement": "log2 ratio of Biotin-Ahx-Ub-VS probe labelling", "setting": "PRPF8", "value": -0.0352}, {"measurement": "log2 ratio of Biotin-Ahx-Ub-VS probe labelling", "setting": "PSMD7", "value": -0.432}, {"measurement": "log2 ratio of Biotin-Ahx-Ub-VS probe labelling", "setting": "UCHL1", "value": "-1.46 (active)"}, {"measurement": "log2 ratio of Biotin-Ahx-Ub-VS probe labelling", "setting": "UCHL3", "value": -0.025}, {"measurement": "log2 ratio of Biotin-Ahx-Ub-VS probe labelling", "setting": "UCHL5", "value": -0.22}, {"measurement": "log2 ratio of Biotin-Ahx-Ub-VS probe labelling", "setting": "USP10", "value": -0.258}, {"measurement": "log2 ratio of Biotin-Ahx-Ub-VS probe labelling", "setting": "USP15", "value": -0.374}, {"measurement": "log2 ratio of Biotin-Ahx-Ub-VS probe labelling", "setting": "USP16", "value": -0.411}]}
